BoNT A protease: blocks Botulinum neurotoxin A light chain protease; multiplex microsphere protease substrate cleavage, flow cytometry; inhibition, % at 10 µM; actives 0.17% (n = 360,000); in the data active = inhibition above about 30%; inconclusive = no clear call, values can overlap the other calls; note: plate controls were buffer without enzyme for full effect and enzyme alone for no effect
GDH-TPI counter-1: inhibits GDH-TPI coupling enzymes, artifact for Mtb FBA screen | GDH-TPI coupled enzyme counterscreen, NADH absorbance | inhibition, % at 4.8 µM | actives 1.2% (n = 360,000); in the data active = inhibition above about 30%;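 note: 0% = DMSO wells and 100% = wells lacking the enzyme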
Autofluor counter: compound fluorescence in toxin protease inhibitor counterscreen. compound autofluorescence counterscreen, microsphere flow cytometry; hits give high values. fluorescence intensity (concentration not given with the values). AID 624483. actives 3.1% (n = 360,000); in the data active = fluorescence intensity above about 16000; inconclusive = no clear call, values can overlap the other calls
BoNT-F LC inh: inhibitors of Botulinum neurotoxin F light chain protease; Multiplex microsphere protease cleavage assay, flow cytometry; actives 0.22% (n = 360,000); inhibition, % at 10 µM; in the data active = inhibition above about 35%, passing the limit was not always enough; inconclusive = no clear call, values can overlap the other calls; note: plate controls were buffer without enzyme for full effect and enzyme alone for no effect
Anthrax LF inh2: blocks Bacillus anthracis lethal factor protease; P15917; multiplex microsphere protease cleavage assay, LF; inhibition, % at 10 µM; actives 0.12% (n = 360,000); AID 588501; in the data active = inhibition above about 30%; inconclusive = no clear call, values can overlap the other calls; note: plate controls were buffer without enzyme for full effect and enzyme alone for no effect
Target sequence (P15917 whole entry, looked up): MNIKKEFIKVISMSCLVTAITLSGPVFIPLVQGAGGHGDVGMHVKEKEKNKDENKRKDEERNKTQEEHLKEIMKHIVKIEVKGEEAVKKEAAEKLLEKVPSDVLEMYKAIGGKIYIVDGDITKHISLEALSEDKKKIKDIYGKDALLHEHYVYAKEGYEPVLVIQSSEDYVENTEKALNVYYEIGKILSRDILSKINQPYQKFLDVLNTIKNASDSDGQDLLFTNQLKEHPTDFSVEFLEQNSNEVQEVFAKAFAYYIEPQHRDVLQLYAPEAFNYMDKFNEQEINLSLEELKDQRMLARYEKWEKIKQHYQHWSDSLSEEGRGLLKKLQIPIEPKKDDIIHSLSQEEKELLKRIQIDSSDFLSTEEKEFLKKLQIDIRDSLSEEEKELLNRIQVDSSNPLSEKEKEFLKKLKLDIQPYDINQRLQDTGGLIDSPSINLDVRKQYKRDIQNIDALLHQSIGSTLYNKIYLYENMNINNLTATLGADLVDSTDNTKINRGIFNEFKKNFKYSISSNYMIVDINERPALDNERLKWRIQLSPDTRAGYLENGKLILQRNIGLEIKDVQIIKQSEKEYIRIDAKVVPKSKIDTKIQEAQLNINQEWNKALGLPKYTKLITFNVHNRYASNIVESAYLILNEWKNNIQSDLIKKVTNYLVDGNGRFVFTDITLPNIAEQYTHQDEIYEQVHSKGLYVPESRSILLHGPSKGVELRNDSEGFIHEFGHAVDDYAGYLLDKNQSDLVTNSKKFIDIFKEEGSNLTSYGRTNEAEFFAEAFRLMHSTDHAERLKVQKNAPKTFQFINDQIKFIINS
Mtb FBA inh: inhibitors of M. tuberculosis fructose-bisphosphate aldolase | purified M. tuberculosis FBA, fluorescence read-out | inhibition, % at 1 µM | AID 588726 | actives 2.3% (n = 360,000) | P9WQA3;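 note: 0% = vehicle and 100% = reference inhibitor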
Mtb FBA inh conf: Mtb FBA inhibition, confirmed; purified M. tuberculosis FBA, fluorescence read-out; shares compounds with Mtb FBA inh; actives 78% (n = 5,600); AID 651616; inhibition, % at 1 µM;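 note: 0% = vehicle wells and 100% = reference inhibitor wells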
GDH-TPI counter-2: GDH-TPI inhibition counter-screen for FBA inhibitors | actives 81% (n = 5,600) | AID 652141 | inhibition, % at 1 µM | shares compounds with Mtb FBA inh | GDH-TPI coupled enzyme counterscreen, fluorescence; in the data active = inhibition above about 10%
* marks the source's active call; other numbers are inactive results; ? = inconclusive; / = no result shown; + = active, no number. A selection: hits, their analogues and other compounds. The true share with any hit is near 6.7%. Cut-off read from the data, not from the text of the source, unless noted: active = inhibition above about 27%; inactive = the rest.

SMILES	BoNT A protease	GDH-TPI counter-1	Autofluor counter	BoNT-F LC inh	Anthrax LF inh2	Mtb FBA inh	Mtb FBA inh conf	GDH-TPI counter-2
Cc1ccccc1COC(=O)c1nn(-c2ccccc2)nc1N	0	0	2590	-3	-1	97*	79*	67*
CCN1CCCC1Cn1cnc2c([nH]c3ccc(OC)cc32)c1=O (stereo unspecified)	0	-1	6083	-6	-2	57*	157*	125*
COc1ccc(-c2cc(C(=O)N3CCN(c4ncccn4)CC3)c3ccccc3n2)cc1	-1	17	8795	-4	-5	31*	149*	123*
Cc1cc(OC(C)C(=O)NCc2ccncc2)c2c(C)c(C)c(=O)oc2c1 (stereo unspecified)	0	7	4402	2	0	103*	57*	49*
COc1cc2c(cc1OC)CN(CC(=O)Nc1ccccc1SC)CC2	1	-1	3404	2	-2	1	/	/
CCOc1cc(/C=N/N=C(\N)c2nonc2N)cc(Br)c1OCc1cccc2ccccc12	1	18	3187	1	0	0	/	/
CNc1ccccc1C(=O)OCC(=O)N1CCN(c2ccc(OC)cc2)CC1	-1	5	4135	1	2	73*	0	-5
COc1cc(/C=C2/SC(=O)NC2=O)ccc1Oc1ccc([N+](=O)[O-])cc1[N+](=O)[O-]	0	26	6124	2	-4	-1	/	/
CCOC(=O)c1cn(Cc2ccccc2)c2cc(C)nn2c1=O	-1	2	6542	-10	-9	53*	103*	86*
c1cnc2cc(-c3ccsc3)ncc2c1	0	15	2869	-3	-9	29*	8	5
COc1ccccc1/C=C1\SC(=S)N(CCC(=O)NNC(=O)c2ccccc2O)C1=O	1	10	5695	2	-2	-3	/	/
CC12CN3CC(C)(CN(C1)C3c1ccc(Cl)cc1Cl)C2O (stereo unspecified)	0	-2	8851	-9	-7	-1	/	/
Cc1ccc(-c2nc(-c3ccncc3)no2)cc1	2	2	2996	3	-4	2	/	/
Cc1cc(=O)oc2c3c(cc(OCC(=O)NC4CC4)c12)OC(C)(C)CC3	-1	1	5494	-5	-4	75*	52*	29*
Cc1ccc(S(=O)(=O)NCC(=O)OCC(=O)N2CCN(C(=O)c3ccco3)CC2)cc1C	1	-4	5243	-3	4	2	/	/
CCOC(=O)c1oc2ccc(OC)cc2c1NC(=O)CN1CCN(C)CC1	1	3	8840	-1	12	40*	1	-5
CCOC(=O)/C(N=Nc1c(C)n(C)n(-c2ccccc2)c1=O)=C(\C)O	0	12	2419	-2	-1	1	/	/
COC(=O)C1=C(c2ccc(-c3ccccc3)c(F)c2)C[C@@H]2CC[C@H]1N2C(=O)NCCNC(C)=O	0	3	4018	-4	-4	43*	45*	38*
COc1ccccc1N1C(=O)CC(Sc2nc(C)cc(C)n2)C1=O (stereo unspecified)	0	-7	12433	-1	-2	2	/	/
COC(=O)c1cc(OC)nc2c1c(=O)n(C)c(=O)n2C	-1	7	2037	-11	0	110*	/	+
O=C1C=CN(Cc2ccccc2)CC1	1	25	2965	1	2	3	/	/
N#Cc1nc(-c2ccc(F)cc2)oc1NCc1ccco1	?	6	3806	?	-14	71*	107*	73*
Cc1ccc(N(CC(=O)NCc2ccccc2Cl)S(=O)(=O)c2cccs2)cc1	1	11	13529	-6	2	-1	/	/

Screening results (PubChem)
